According to PubChem BioAssay:
Several values for one entry are separate records, joined by “and”; a condition that tells them apart may be missing. Equal entries are not always repeated. Inconclusive results are not listed. A structure can be active in one record and inactive in another. Activity calls are given as the source filed them.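 How the source made its calls, unless noted: active means compounds that lower survival of HCT116 colon cancer cells in the luminescence readout, no numeric limit stated; inactive means the rest.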

How the values were obtained:
[1] = liver-stage malaria parasite growth inhibition, primary screen, cell-based, HepG2, luciferase luminescence, HepG2 viability (AID 624349; in the data active means parasite load remaining mostly below about 12%, no sharp cut-off; inactive means mostly above about 10%;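 further: 100% = mean of DMSO negative control wells on the same plate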); conditions: P. berghei liver stage in HepG2, luciferase luminescence, concentration not given here; parasite load remaining: stronger effect = lower value; viability: measured here: HepG2 viability without parasites
[2] = stimulators of nuclear beta-catenin in C2C12, primary screen, imaging, WNT3A-conditioned medium, mouse C2C12, NPC library (AID 1117326; in the data active means nuclear beta-catenin stimulation mostly above about 4.2%, no sharp cut-off; inactive means mostly below about 10%; further: reference of the scale not given here); conditions: stronger effect = higher value
[3] = stimulators of insulin release from INS-1E, primary screen, cell-based, 5 mM glucose, NPC library (AID 1117329;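 active means compound raises insulin release from rat beta cells at 5 mM glucose, no numeric limit stated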; further: reference of the scale not given here); conditions: rat INS-1E insulin secretion, at 10 µM, stronger effect = higher value
[4] = growth inhibition of GSK3B-pretreated HCT116 cells – cell-based, CellTiter-Glo, 0.2 to 20 µM (AID 1117336;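 active means compounds lowering colon cancer cell viability after pretreatment blocking the GSK3B kinase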); conditions: HCT116 viability after GSK3B inhibitor, at 20 µM, stronger effect = higher value
[5] = inhibition of endothelial tube formation, primary screen, imaging, VEGF stimulated, CD31 staining, tube area, NPC library (AID 1117340;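 active means compound that reduces growth-factor-driven endothelial tube area in a mixed cell culture, no cutoff stated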); conditions: VEGF-stimulated ADSC/ECFC co-culture, at 10 µM, stronger effect = higher value
[6] = glucagon-like peptide 1 release enhancers, primary assay, NCI-H716 cell line, NPC library (AID 1117341;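 active means compound raises GLP1 secretion from the human gut endocrine cells, with no numeric limit stated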; further: reference of the scale not given here); conditions: NCI-H716 cells, at 10 µM, stronger effect = higher value
[7] = HCT116 colon cancer cell growth inhibition, primary screen, CellTiter-Glo luminescence, NPC library (AID 1117342); conditions: at 20 µM (top of the series)
[8] = CellTiter-Glo luminescent readout of SW480 viability loss, NPC library primary (AID 1117343;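 active means compounds that lower viability of the colon cancer cells in the luminescence readout, with no numeric limit stated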); conditions: CellTiter-Glo luminescence; at 20 µM (top of the series) unless noted
[9] = decreased DLD-1 cellular survival, CellTiter-Glo luminescent readout, NPC compound collection, primary HTS (AID 1117346;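 active means compounds that lower survival of DLD-1 colon cancer cells in the luminescence readout, no cutoff given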); conditions: DLD-1 viability, CellTiter-Glo luminescence; at 20 µM (top of the series)
[10] = sensitizers of A549 cells to miR-34 induction, primary screen, imaging, A549 dox-inducible miR-34, nuclei and caspase counts (AID 1347080;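 active means compounds whose cell count with miR-34 switched on is under 0.7 times the count with it off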); conditions: A549 miR-34 inducible, Hoechst nuclei count, 48 h
[11] = phospholipid biosynthesis inhibitors in animal cells, primary screen, cell-based, LOPAC library, screen 4 (AID 1347384; call rule not given here); conditions: phospholipid biosynthesis inhibition screen, at 10 µM
[12] = survival rescue of mitochondrial mutant cells in low glucose, primary screen, MELAS cybrids, Rieske KO mouse fibroblasts, CellTiter-Glo (AID 1508586;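 active means mean z-score across replicates of 1.96 or higher in either the MELAS or the Rieske mutant cell line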;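 further: z relative to plate mean and SD of compound and empty wells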)
[13] = viability rescue of complex I mutant cybrids, primary screen, cell-based, galactose medium, ATP luminescence (AID 1645843;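 active means z-score of at least 1.8 in each of two replicates, scored against plate mean and spread of sample wells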;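 further: positive z means more ATP and so rescue of galactose-driven cybrid death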); conditions: complex I mutant cybrid cells, 72 h, stronger effect = higher value
[14] = growth inhibition of DIPG glioma cells, dose response, cell-based, SU-DIPG-IV, MIPE4.0, CellTiter-Glo, qHTS (AID 1347063; cut-off not given, nearly all actives have AC50 up to about 30 µM;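 further: compound exposure lasted 48 hours before the viability readout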); conditions: SU-DIPG-IV viability, CellTiter-Glo ATP luminescence
[15] = growth inhibition of DIPG glioma cells, dose response, cell-based, JHH-DIPG-1, MIPE4.0, CellTiter-Glo, qHTS (AID 1347062; cut-off not given, nearly all actives have AC50 up to about 27 µM;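 on AC50: cells exposed to compound for two days before readout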); conditions: JHH-DIPG-1 viability, CellTiter-Glo ATP luminescence
[16] = viability loss in pontine glioma line – cell-based, SU-DIPG-XXV, MIPE5.0, CellTiter-Glo, qHTS, dose response (AID 1347065; cut-off not given, nearly all actives have AC50 up to about 26 µM;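 further: cells exposed to compound for 48 hours before ATP readout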); conditions: CellTiter-Glo ATP luminescence
[17] = JHH-DIPG-1 glioma cell viability, MIPE5.0 library, CellTiter-Glo luminescence, qHTS (AID 1347067; cut-off not given, nearly all actives have AC50 up to about 26 µM;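 further: cells exposed to compound for 48 hours before readout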); conditions: JHH-DIPG-1 glioma viability, CellTiter-Glo ATP luminescence
[18] = SU-DIPG-XXV glioma cell viability, MIPE5.0 library, qHTS (AID 1347068; cut-off not given, nearly all actives have IC50 up to about 30 µM)
[19] = SU-DIPG-VI glioma cell viability, MIPE4.0 library, CellTiter-Glo luminescence, qHTS (AID 1347066; cut-off not given, nearly all actives have AC50 up to about 30 µM;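 further: cells exposed to compound for 48 hours before readout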); conditions: CellTiter-Glo ATP luminescence
[20] = stronger effect = lower value, cell number ratio, induced over uninduced
[21] = measured here: relative caspase fold change +Dox/-Dox
[22] = measured here: total cells with miR-34 induction, stronger effect = lower value
[23] = measured here: total cells without miR-34 induction
[24] = MELAS cybrid survival, CellTiter-Glo 48 h, stronger effect = higher value
[25] = Rieske KO mouse fibroblast survival, CellTiter-Glo 72 h

CC1=C(C)C(=O)C(CCCCC#CCCCC#CCO)=C(C)C1=O
-0.7%: nuclear beta-catenin stimulation ([2]; stimulation, at 2 µM)
inactive: parasite load remaining [1] 55.8% | nuclear beta-catenin stimulation ([2]; at 10 µM) 2.7% | insulin secretion stimulation [3] 2.7% | tube area decrease [5] 16% | GLP1 secretion stimulation [6] 5% | fold change [10, 20] 1.02 and 0.926 and 0.838 | outcome [11] | z-score [12, 24] 0.195 | z-score [13] -1.52 and -1.61
8160 and 3040 and 7890: cell count [10, 22]
active: viability decrease [4] 96% | inhibition of viability [7] 87.4% | viability decrease (inhibition) [8] 126% | viability decrease (inhibition) [9] 54.6%
7960 and 3280 and 9410: cell count [10, 23]
-1.24: z-score [12, 25]
1.5 and 0.952 and 1.53: fold change [10, 21]
216%: viability [1]

O[C@@H](CNC[C@H](O)[C@H]1CCc2cc(F)ccc2O1)[C@@H]1CCc2cc(F)ccc2O1
active: viability decrease [4] 108% | tube area decrease [5] 60.9% | inhibition of viability [7] 112% | viability decrease (inhibition) [8] 130% | viability decrease (inhibition) [9] 101% | AC50 [14] 20.9 µM
inactive: nuclear beta-catenin stimulation ([2]; at 10 µM) 8.6% | insulin secretion stimulation [3] 2.75% | GLP1 secretion stimulation [6] 5.8%
-2.1%: nuclear beta-catenin stimulation ([2]; stimulation, at 2 µM)

COc1cccc(N(C)C(=S)Oc2ccc3c(c2)CCCC3)n1
active: viability decrease (inhibition) [8] 54.5% | viability decrease (inhibition) [9] 55.4%
inactive: nuclear beta-catenin stimulation ([2]; at 10 µM) 0.4% | insulin secretion stimulation [3] -2.1% | viability decrease [4] 48.8% | tube area decrease [5] 17.8% | GLP1 secretion stimulation [6] -2.3% | inhibition of viability [7] 13.6% | outcome [15] | outcome [14] | z-score [12, 24] 0.186
0.4%: nuclear beta-catenin stimulation ([2]; stimulation, at 2 µM)
-0.761: z-score [12, 25]

CCCS(=O)c1ccc2nc(NC(=O)OC)[nH]c2c1 (stereo not given)
7350 and 6760: cell count [10, 23]
0.991 and 1.16: fold change [10, 21]
6780 and 6570: cell count [10, 22]
-1.8%: nuclear beta-catenin stimulation ([2]; stimulation, at 2 µM)
inactive: parasite load remaining [1] 34.6% | nuclear beta-catenin stimulation ([2]; at 10 µM) 4.7% | insulin secretion stimulation [3] 0.2% | tube area decrease [5] 20.1% | GLP1 secretion stimulation [6] 0.6% | viability decrease (inhibition) [9] 29.6% | outcome [17] | outcome [18] | fold change [10, 20] 0.922 and 0.972 | z-score [12, 24] -0.274 and -0.499 | z-score [13] 0.54
83%: viability [1]
0.419 and -0.334: z-score [12, 25]
active: viability decrease [4] 71.2% | inhibition of viability [7] 65.2% | viability decrease (inhibition) [8] 87.9% | AC50 [14] 14.8 µM | AC50 [16] 23.5 µM

C[C@]12CC[C@@H]3c4ccc(O)cc4C[C@@H](CCCCCCCCCS(=O)CCCC(F)(F)C(F)(F)F)[C@H]3[C@@H]1CC[C@@H]2O (stereo not given in full)
7220 and 6230: cell count [10, 22]
121%: viability [1]
1.73 and 1.2: fold change [10, 21]
0.4%: nuclear beta-catenin stimulation ([2]; stimulation, at 2 µM)
7310 and 7580: cell count [10, 23]
-0.225 and 1.88: z-score [12, 25]
inactive: parasite load remaining [1] 12.8% | nuclear beta-catenin stimulation ([2]; at 10 µM) 1% | insulin secretion stimulation [3] 5.1% | viability decrease [4] -4.5% | tube area decrease [5] 16.2% | GLP1 secretion stimulation [6] -2.7% | inhibition of viability [7] 49.8% | viability decrease (inhibition) [9] 18.9% | outcome [15] | outcome [16] | outcome [19] | outcome [17] | outcome [18] | fold change [10, 20] 0.987 and 0.822 | outcome [11] | z-score [12, 24] -1.54 and 0.0305
active: viability decrease (inhibition) [8] 54%
2.5 (active) and -0.155 (inactive): z-score [13]

O=C(CS(=O)Cc1ccco1)NC/C=C\COc1cc(CN2CCCCC2)ccn1 (stereo not given)
-0.8%: nuclear beta-catenin stimulation ([2]; stimulation, at 2 µM)
inactive: nuclear beta-catenin stimulation ([2]; at 10 µM) -0.3% | insulin secretion stimulation [3] 4% | viability decrease [4] -4.8% | tube area decrease [5] 8% | GLP1 secretion stimulation [6] -0.5% | inhibition of viability [7] 2.2% | viability decrease (inhibition) [8] -8.8% | viability decrease (inhibition) [9] 6.7% | outcome [15] | outcome [14] | outcome [19]

Cc1c(C(=O)NN2CCCCC2)nn(-c2ccc(Cl)cc2Cl)c1-c1ccc(Cl)cc1
0.317 and -0.818: z-score [12, 25]
6120 and 8010: cell count [10, 23]
active: viability decrease [4] 109% | tube area decrease [5] 110% | inhibition of viability [7] 108% | viability decrease (inhibition) [8] 130% | viability decrease (inhibition) [9] 101% | AC50 [15] 16.6 µM | AC50 [14] 16.6 µM | AC50 [17] 18.6 µM
inactive: nuclear beta-catenin stimulation ([2]; at 10 µM) -0.4% | insulin secretion stimulation [3] 3% | GLP1 secretion stimulation [6] 1.2% | outcome [18] | fold change [10, 20] 0.783 and 0.989 | z-score [12, 24] -1.37 and -3.1 | z-score [13] -2.65
0.923 and 2.07: fold change [10, 21]
-0.1%: nuclear beta-catenin stimulation ([2]; stimulation, at 2 µM)
4800 and 7920: cell count [10, 22]

O=C(O)[C@H](O)c1ccccc1
0.478: fold change [10, 21]
inactive: nuclear beta-catenin stimulation ([2]; at 10 µM) 3.7% | insulin secretion stimulation [3] -0.6% | viability decrease [4] -6.9% | tube area decrease [5] -9.1% | GLP1 secretion stimulation [6] 1.8% | inhibition of viability [7] -5.47% | viability decrease (inhibition) [8] -30.4% | viability decrease (inhibition) [9] -21.9% | fold change [10, 20] 0.975
5430: cell count [10, 22]
3.1%: nuclear beta-catenin stimulation ([2]; stimulation, at 2 µM)
5570: cell count [10, 23]

CCCCCCCCCCCCCCCC(=O)O
inactive: nuclear beta-catenin stimulation ([2]; at 10 µM) 0.3% | insulin secretion stimulation [3] 2.3% | viability decrease [4] 2.25% | tube area decrease [5] -25.4% | GLP1 secretion stimulation [6] 0.3% | inhibition of viability [7] -38.8% | viability decrease (inhibition) [8] 32.7% | viability decrease (inhibition) [9] 8.5% | fold change [10, 20] 1.03
1.12: fold change [10, 21]
5710: cell count [10, 23]
1.7%: nuclear beta-catenin stimulation ([2]; stimulation, at 2 µM)
5900: cell count [10, 22]

CCCCC(CC)COC(=O)C(C#N)=C(c1ccccc1)c1ccccc1 (stereo not given)
0.7%: nuclear beta-catenin stimulation ([2]; stimulation, at 2 µM)
inactive: nuclear beta-catenin stimulation ([2]; at 10 µM) -0.2% | insulin secretion stimulation [3] -1.3% | GLP1 secretion stimulation [6] -1.3% | inhibition of viability [7] 43.8% | viability decrease (inhibition) [8] 28.2% | outcome [15] | outcome [14] | outcome [19] | outcome [18]
active: viability decrease [4] 51.7% | tube area decrease [5] 19.7% | viability decrease (inhibition) [9] 56.9%

O=c1[nH]c(=O)n([C@H]2C[C@H](O)[C@@H](CO)O2)cc1C(F)(F)F
active: nuclear beta-catenin stimulation ([2]; at 10 µM) 44.5% | viability decrease [4] 84.6% | tube area decrease [5] 99.5% | inhibition of viability [7] 84% | viability decrease (inhibition) [8] 98.1% | viability decrease (inhibition) [9] 41.5%
inactive: insulin secretion stimulation [3] 1.1% | GLP1 secretion stimulation [6] -3.2% | outcome [15] | outcome [16] | outcome [19] | outcome [17] | outcome [18] | z-score [12, 24] 0.972
39%: nuclear beta-catenin stimulation ([2]; stimulation, at 2 µM)
1.84: z-score [12, 25]
